Assay results from ChEMBL document CHEMBL1961873, “Compounds: GSK PKIS; Assays: Nanosyn kinase panel” (2012).

Legend:
[1] = molecular target: Tyrosine-protein kinase Fer (Homo sapiens) (UniProt P16591); conditions: at 1 µM
[2] = molecular target: Tyrosine-protein kinase Fes/Fps (Homo sapiens) (UniProt P07332); conditions: at 0.1 µM
[3] = molecular target: Tyrosine-protein kinase Fes/Fps (Homo sapiens) (UniProt P07332); conditions: at 1 µM
[4] = molecular target: Fibroblast growth factor receptor 1 (Homo sapiens) (UniProt P11362); conditions: at 0.1 µM
[5] = molecular target: Fibroblast growth factor receptor 1 (Homo sapiens) (UniProt P11362); conditions: at 1 µM
[6] = molecular target: Fibroblast growth factor receptor 2 (Homo sapiens) (UniProt P21802); conditions: at 1 µM
[7] = molecular target: Fibroblast growth factor receptor 3 (Homo sapiens) (UniProt P22607); conditions: at 0.1 µM
[8] = molecular target: Fibroblast growth factor receptor 3 (Homo sapiens) (UniProt P22607); conditions: at 1 µM
[9] = molecular target: Fibroblast growth factor receptor 4 (Homo sapiens) (UniProt P22455); conditions: at 0.1 µM
[10] = molecular target: Fibroblast growth factor receptor 4 (Homo sapiens) (UniProt P22455); conditions: at 1 µM
[11] = molecular target: Tyrosine-protein kinase Fgr (Homo sapiens) (UniProt P09769); conditions: at 0.1 µM
[12] = molecular target: Tyrosine-protein kinase Fgr (Homo sapiens) (UniProt P09769); conditions: at 1 µM
[13] = molecular target: Vascular endothelial growth factor receptor 1 (Homo sapiens) (UniProt P17948); conditions: at 0.1 µM
[14] = molecular target: Vascular endothelial growth factor receptor 1 (Homo sapiens) (UniProt P17948); conditions: at 1 µM
[15] = molecular target: Receptor-type tyrosine-protein kinase FLT3 (Homo sapiens) (UniProt P36888); conditions: at 0.1 µM
[16] = molecular target: Receptor-type tyrosine-protein kinase FLT3 (Homo sapiens) (UniProt P36888); conditions: at 1 µM
[17] = tested on: T1, Receptor-type tyrosine-protein kinase FLT3 (Homo sapiens), P36888 [D835Y]; conditions: at 0.1 µM
T1 sequence (whole entry): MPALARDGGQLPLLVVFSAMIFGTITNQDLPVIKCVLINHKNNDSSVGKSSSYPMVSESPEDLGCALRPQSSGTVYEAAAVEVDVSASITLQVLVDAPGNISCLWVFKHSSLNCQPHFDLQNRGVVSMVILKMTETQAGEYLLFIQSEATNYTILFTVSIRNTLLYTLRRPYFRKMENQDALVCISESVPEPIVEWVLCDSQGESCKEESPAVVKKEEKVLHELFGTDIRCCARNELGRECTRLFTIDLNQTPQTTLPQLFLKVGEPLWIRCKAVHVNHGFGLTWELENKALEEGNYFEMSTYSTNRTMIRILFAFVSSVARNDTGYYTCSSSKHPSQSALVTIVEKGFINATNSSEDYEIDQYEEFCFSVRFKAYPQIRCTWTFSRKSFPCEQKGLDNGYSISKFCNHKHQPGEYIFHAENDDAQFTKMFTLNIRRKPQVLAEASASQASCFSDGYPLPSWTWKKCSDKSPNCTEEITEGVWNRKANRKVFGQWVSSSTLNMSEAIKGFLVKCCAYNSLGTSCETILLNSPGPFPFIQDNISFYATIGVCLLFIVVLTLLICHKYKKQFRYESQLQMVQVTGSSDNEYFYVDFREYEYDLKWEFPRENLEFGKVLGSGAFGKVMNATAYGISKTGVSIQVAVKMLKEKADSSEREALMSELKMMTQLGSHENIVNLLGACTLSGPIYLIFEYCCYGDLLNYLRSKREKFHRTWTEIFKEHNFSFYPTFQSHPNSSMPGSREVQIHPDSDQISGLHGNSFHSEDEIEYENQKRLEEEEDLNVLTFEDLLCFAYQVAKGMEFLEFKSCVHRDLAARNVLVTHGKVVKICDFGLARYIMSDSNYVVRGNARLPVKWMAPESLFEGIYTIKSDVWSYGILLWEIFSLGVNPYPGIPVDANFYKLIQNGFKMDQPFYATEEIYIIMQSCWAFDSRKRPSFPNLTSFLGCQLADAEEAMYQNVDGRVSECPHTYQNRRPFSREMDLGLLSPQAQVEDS

[18] = molecular target: Non-receptor tyrosine-protein kinase TYK2 (Homo sapiens) (UniProt P29597); conditions: at 1 µM;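 further: values are mean percent inhibition of TYK2 kinase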
[19] = molecular target: T2, Tyrosine-protein kinase receptor TYRO3 (Homo sapiens) (UniProt Q06418); conditions: at 0.1 µM;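 further: reported percentages are averaged inhibition values of TYRO3 kinase activity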
T2 sequence (whole entry): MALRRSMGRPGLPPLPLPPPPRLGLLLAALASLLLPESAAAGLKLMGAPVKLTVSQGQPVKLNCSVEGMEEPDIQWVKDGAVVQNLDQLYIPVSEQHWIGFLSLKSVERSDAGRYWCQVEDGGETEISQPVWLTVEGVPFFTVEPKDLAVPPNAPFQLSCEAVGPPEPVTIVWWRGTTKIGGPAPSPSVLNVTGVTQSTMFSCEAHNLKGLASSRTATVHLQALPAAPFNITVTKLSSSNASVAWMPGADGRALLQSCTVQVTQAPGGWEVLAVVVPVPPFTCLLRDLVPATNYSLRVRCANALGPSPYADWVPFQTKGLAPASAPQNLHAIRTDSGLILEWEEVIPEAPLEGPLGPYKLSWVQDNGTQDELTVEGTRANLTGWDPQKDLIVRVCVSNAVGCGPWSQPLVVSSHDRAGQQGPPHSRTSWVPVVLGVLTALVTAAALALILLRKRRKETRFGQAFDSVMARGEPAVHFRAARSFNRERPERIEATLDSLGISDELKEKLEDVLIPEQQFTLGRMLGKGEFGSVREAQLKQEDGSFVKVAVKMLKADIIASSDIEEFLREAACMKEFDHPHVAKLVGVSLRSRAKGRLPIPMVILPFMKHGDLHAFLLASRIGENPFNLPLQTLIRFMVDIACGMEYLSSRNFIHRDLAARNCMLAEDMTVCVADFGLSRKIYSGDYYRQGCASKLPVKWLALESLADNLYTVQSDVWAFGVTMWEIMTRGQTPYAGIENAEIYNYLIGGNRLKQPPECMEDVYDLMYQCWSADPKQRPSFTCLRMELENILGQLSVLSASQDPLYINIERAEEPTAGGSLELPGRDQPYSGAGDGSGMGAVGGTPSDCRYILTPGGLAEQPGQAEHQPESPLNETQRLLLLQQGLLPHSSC

[20] = molecular target: Fibroblast growth factor receptor 2 (Homo sapiens) (UniProt P21802); conditions: at 0.1 µM

Chain of Fibroblast growth factor receptor 4 (Homo sapiens) (P22455 22-802 limits assumed): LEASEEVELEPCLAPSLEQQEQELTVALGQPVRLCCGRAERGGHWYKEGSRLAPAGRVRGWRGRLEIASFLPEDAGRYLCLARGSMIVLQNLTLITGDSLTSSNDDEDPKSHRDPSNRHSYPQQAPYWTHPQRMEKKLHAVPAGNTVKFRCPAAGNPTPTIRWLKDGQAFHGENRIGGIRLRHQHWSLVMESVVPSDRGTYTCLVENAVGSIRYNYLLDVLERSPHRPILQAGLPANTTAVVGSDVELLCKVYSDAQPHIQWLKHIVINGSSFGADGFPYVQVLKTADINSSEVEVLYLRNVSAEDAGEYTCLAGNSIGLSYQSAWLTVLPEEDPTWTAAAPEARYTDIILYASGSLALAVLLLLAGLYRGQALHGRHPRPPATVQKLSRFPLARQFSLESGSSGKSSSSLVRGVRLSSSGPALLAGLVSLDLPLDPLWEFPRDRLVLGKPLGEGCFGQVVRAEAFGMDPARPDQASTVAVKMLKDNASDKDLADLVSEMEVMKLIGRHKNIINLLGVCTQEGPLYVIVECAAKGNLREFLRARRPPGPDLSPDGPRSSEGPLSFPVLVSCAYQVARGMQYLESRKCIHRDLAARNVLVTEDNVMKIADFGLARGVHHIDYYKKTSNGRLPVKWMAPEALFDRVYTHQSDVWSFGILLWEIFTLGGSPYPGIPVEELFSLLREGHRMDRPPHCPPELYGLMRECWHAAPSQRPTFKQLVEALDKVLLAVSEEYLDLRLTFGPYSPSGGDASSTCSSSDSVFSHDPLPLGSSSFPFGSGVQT
Chain of Tyrosine-protein kinase Fgr (Homo sapiens) (P09769 2-529 limits assumed): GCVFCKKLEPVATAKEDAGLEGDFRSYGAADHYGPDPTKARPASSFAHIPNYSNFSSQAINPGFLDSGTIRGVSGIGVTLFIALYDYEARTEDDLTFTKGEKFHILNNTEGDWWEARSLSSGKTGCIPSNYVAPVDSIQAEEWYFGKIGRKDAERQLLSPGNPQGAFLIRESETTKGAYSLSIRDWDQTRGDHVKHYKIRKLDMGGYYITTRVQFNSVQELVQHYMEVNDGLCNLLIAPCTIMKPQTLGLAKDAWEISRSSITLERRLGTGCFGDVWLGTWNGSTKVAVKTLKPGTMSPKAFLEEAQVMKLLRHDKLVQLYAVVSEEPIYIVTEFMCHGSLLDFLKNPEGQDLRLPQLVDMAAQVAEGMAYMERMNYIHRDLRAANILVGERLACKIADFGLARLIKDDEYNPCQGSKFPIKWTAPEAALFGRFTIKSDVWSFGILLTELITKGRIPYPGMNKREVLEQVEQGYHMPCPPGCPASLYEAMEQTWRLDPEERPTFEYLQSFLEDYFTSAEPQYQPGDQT
Chain of Tyrosine-protein kinase Fes/Fps (Homo sapiens) (P07332 whole entry): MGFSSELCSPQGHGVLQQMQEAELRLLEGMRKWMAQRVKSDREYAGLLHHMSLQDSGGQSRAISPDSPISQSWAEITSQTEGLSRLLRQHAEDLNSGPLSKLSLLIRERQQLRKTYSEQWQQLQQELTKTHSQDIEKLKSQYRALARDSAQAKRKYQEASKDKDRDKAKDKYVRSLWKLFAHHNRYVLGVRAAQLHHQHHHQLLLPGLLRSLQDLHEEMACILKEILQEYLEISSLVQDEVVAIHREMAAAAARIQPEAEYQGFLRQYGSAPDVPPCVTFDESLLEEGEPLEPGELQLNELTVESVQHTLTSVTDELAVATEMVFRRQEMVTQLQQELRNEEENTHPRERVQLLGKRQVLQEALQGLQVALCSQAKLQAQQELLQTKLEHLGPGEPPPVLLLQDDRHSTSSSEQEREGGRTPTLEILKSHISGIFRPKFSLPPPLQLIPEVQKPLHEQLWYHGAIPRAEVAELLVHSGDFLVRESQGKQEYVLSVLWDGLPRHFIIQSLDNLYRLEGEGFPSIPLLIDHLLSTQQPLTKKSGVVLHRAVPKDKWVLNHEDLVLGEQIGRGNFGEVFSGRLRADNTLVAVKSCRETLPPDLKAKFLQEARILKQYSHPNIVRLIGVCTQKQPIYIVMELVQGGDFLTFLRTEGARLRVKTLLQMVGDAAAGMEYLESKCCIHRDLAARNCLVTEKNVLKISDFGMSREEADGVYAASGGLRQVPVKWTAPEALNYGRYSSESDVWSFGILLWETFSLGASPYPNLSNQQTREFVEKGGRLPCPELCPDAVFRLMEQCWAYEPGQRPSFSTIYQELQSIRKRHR
Chain of Fibroblast growth factor receptor 1 (Homo sapiens) (P11362 22-822 limits assumed): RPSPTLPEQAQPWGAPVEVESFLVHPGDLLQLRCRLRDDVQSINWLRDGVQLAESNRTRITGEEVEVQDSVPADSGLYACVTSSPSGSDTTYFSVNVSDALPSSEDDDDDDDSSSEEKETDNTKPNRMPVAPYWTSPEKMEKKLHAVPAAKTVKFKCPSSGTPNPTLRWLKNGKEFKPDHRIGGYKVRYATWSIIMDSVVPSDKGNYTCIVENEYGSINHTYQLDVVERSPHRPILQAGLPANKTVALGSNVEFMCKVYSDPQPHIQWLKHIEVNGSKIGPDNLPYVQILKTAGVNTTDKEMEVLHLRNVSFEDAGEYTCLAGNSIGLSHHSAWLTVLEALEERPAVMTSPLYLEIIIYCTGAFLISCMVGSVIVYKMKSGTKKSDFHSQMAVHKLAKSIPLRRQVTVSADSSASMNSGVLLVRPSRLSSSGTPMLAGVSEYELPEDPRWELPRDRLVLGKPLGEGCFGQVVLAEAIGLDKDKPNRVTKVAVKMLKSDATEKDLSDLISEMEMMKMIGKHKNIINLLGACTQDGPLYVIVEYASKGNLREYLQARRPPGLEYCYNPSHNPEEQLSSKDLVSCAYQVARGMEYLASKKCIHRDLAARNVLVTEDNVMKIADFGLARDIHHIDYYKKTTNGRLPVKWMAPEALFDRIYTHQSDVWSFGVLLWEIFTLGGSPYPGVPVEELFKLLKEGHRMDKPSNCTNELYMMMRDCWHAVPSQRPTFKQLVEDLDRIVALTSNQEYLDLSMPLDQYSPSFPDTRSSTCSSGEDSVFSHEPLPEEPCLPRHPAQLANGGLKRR
Chain of Non-receptor tyrosine-protein kinase TYK2 (Homo sapiens) (P29597 whole entry): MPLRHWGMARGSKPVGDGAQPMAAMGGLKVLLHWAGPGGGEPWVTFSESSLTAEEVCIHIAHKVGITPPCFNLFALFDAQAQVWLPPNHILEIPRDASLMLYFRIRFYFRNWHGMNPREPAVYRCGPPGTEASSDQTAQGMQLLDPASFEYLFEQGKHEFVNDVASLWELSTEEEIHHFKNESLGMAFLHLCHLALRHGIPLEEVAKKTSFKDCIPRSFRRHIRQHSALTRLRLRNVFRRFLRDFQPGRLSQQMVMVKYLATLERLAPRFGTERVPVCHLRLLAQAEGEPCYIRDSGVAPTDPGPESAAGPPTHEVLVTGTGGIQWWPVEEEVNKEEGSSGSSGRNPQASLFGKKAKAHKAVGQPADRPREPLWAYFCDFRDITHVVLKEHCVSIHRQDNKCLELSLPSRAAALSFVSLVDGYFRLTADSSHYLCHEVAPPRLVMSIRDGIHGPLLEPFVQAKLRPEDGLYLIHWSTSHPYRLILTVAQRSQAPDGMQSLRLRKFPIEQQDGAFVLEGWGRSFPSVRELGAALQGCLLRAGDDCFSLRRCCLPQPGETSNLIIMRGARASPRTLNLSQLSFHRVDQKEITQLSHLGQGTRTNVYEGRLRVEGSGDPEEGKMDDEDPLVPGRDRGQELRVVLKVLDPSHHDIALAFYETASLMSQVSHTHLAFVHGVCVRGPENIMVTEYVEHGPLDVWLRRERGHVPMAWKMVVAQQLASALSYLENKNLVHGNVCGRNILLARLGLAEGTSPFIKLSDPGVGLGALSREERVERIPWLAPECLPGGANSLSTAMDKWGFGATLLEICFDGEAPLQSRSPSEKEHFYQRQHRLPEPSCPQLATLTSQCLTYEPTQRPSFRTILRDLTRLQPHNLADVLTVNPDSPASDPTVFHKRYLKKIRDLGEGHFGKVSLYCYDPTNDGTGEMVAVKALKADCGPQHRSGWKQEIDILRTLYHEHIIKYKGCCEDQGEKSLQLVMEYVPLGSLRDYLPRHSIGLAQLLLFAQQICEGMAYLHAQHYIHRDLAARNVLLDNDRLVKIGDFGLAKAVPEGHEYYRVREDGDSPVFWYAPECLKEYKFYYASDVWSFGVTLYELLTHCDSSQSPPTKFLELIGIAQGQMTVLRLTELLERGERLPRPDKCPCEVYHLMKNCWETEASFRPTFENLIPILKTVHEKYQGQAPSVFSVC
Chain of Fibroblast growth factor receptor 2 (Homo sapiens) (P21802 22-821 limits assumed): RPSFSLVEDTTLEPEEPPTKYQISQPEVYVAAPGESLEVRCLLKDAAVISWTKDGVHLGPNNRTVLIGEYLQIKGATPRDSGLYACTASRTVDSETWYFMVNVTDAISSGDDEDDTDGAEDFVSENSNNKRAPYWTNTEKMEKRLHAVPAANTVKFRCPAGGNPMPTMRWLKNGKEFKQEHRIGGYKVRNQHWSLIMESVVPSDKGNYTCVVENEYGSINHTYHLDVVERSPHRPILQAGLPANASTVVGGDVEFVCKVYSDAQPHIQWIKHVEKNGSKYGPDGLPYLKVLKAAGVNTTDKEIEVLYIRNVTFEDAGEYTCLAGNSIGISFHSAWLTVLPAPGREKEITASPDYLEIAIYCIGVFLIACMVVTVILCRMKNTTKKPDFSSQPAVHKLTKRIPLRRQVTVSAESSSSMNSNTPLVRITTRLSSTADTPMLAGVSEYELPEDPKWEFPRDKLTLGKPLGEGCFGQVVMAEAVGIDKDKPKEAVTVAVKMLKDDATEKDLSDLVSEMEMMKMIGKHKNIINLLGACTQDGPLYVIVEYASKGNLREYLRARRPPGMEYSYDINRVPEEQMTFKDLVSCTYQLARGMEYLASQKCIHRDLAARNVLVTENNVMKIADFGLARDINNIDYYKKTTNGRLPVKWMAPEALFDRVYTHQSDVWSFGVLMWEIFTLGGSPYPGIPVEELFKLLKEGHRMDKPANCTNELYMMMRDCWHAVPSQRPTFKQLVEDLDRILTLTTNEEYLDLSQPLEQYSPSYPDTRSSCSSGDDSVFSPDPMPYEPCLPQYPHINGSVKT

Row | Structure (SMILES) | inhibition [1] | inhibition [2] | inhibition [3] | inhibition [4] | inhibition [5] | inhibition [6] | inhibition [7] | inhibition [8] | inhibition [9] | inhibition [10] | inhibition [11] | inhibition [12] | inhibition [13] | inhibition [14] | inhibition [15] | inhibition [16] | inhibition [17] | inhibition [18] | inhibition [19] | inhibition [20]
1 | COc1cc2ncn(-c3cc(OCc4ccccc4Cl)c(C(N)=O)s3)c2cc1OC | 8.52% | -0.24% | 0.38% | 3.46% | 8.43% | 13.2% | 4.37% | 13.2% | -5.86% | 2.76% | 3.61% | 19.1% | 0.69% | 9.81% | 0.85% | 3.62% | -2.29% | 2.41% | 1.87% | –
2 | CS(=O)(=O)CCNCc1nc(-c2ccc3ncnc(Nc4ccc(F)c(Cl)c4)c3c2)cs1 | 4.88% | 0.25% | -0.06% | -5.98% | 1.65% | 5.07% | 2.17% | 4.26% | 2.32% | -0.36% | 5.78% | 10.6% | 1.98% | -0.42% | -0.6% | 0.63% | 2.29% | -3.18% | 0.5% | 1.9%
3 | COc1ccccc1Nc1ncc(-c2ccccc2)o1 | 11.2% | 4.25% | 3.85% | 8.72% | 5.99% | 13.7% | 6.19% | 13.1% | -2.79% | 0.7% | 5.21% | 12.1% | 4.3% | 16.4% | 61% | 87.2% | 5.09% | -0.92% | 1.91% | 6.35%
4 | CCc1cccc(NC(=O)Nc2ccc(Oc3ccc4nc(NC(=O)OC)[nH]c4c3)cc2)c1 | 1.84% | 0.9% | 0.62% | -3.46% | 3.26% | 8.89% | 3.09% | 6.95% | 4.21% | -0.63% | 5.68% | 5.18% | 36.4% | 43.8% | 37.4% | 48% | 1.59% | -2.46% | 10.6% | 3.25%
5 | CS(=O)(=O)CCNCc1ccc(-c2ccc3ncnc(Nc4ccc(OCc5ccccc5)c(Cl)c4)c3c2)o1 | 10.4% | 0.53% | 0.08% | 0.78% | 3.71% | 5.46% | 2.05% | 4.98% | -0.26% | 0.28% | 2.49% | 11.5% | -0.51% | 0.52% | 1.48% | 2.75% | -3.65% | 1.7% | 0.02% | 0.57%
6 | CCn1c(-c2nonc2N)nc2c(C#CC(C)(C)O)nc(CN3CCCC3)cc21 | 0.06% | -1.26% | -0.58% | -3.25% | -2.63% | 0.42% | -2.14% | -0.76% | -0.75% | 1.16% | -1.03% | 3.81% | -1.48% | 3.78% | -1.67% | -0.42% | -4.71% | -0.89% | 0.06% | -0.04%
7 | CCn1c(-c2nonc2N)nc2ccncc21 | 0.13% | 0.83% | 1.98% | 0.47% | -1.46% | 4.73% | 0.49% | 0.64% | -8.14% | -0.3% | 0.66% | 1.16% | 0.15% | -0.38% | 3.16% | 1.23% | -3.67% | -0.83% | -0.29% | -0.14%
8 | NS(=O)(=O)c1ccc(N/N=C2\C(=O)Nc3ccc(C(=O)NCCc4c[nH]cn4)cc32)cc1 | – | 5.34% | 8.37% | 3.36% | 12.1% | 11.5% | 6.41% | 7.55% | 4.66% | 2.39% | 4.54% | 19.1% | 2.21% | 10.7% | 7.03% | 23.4% | 8.84% | 0.3% | 5.07% | 7.55%
9 | Cc1nn(C)c2cc(N(C)c3ccnc(Nc4cccc(S(N)(=O)=O)c4)n3)ccc12 | 35.8% | 2.04% | 6.14% | -0.21% | – | 20.7% | 3.96% | 11.4% | -9.61% | 0.29% | 14.8% | 48% | 2.5% | 30% | 2.69% | 15.4% | 2.72% | 2.39% | 6.07% | 5.4%
10 | CC(C)=Cc1cccc2c1/C(=N/Nc1ccc(S(N)(=O)=O)cc1)C(=O)N2 | 20.1% | 0.31% | 2.29% | -0.4% | 14.7% | 36.8% | 3.36% | – | 4.09% | 1.59% | 5.76% | 25.3% | 1.39% | 13.9% | 6.79% | 48.9% | 15.6% | 20.7% | 2.83% | 3.88%
11 | NS(=O)(=O)c1cccc(-c2ccc3c(NC(=O)C4CC4)n[nH]c3c2)c1 | 3.76% | -3.2% | -4% | 0.33% | -2.92% | -1.15% | -0.12% | 0.44% | 0.21% | -0.5% | -1.55% | -0.19% | -1.03% | -0.85% | 0.61% | -0.59% | -3.17% | 1.94% | -0.52% | -1.77%
12 | NC(=O)c1cccc(Nc2nccc(Nc3cccc4[nH]ncc34)n2)c1 | 21.9% | -2.33% | 10.9% | -5.24% | 9.11% | 13.1% | -3.38% | 4.68% | 1.28% | 6.94% | 53.6% | 76.7% | 2.24% | 29.2% | 6.63% | 48% | 10.4% | 39.1% | 9.98% | -1.94%
13 | CNC(=O)c1cncc(/C=C/c2c(Cl)cccc2Cl)c1 | 5.39% | 2.89% | 4.62% | 1.94% | -1.56% | 7.15% | 5.62% | 1.39% | 1.14% | 1.17% | 3.11% | 21.3% | 0.03% | 4.61% | -0.33% | 2.17% | -3.3% | -3.44% | 1.91% | 3.82%
14 | CCn1c(-c2nonc2N)nc2c(C#CC(C)(C)O)nc(OC[C@@H](N)c3ccccc3)cc21 | 4.88% | -0.53% | 5.13% | -3.47% | 5.43% | 0.85% | -1.33% | -0.5% | 2.3% | 0.19% | 5% | 10.2% | 5.16% | 33.9% | -0.98% | -0.75% | -1.79% | 0.35% | -0.52% | -3.01%
